Inconclusive results are not listed. Calls of active or inactive are those of the source. Unless noted, the rule behind the calls is not given here.

These results are taken from PubChem BioAssay (NCATS).

Experiment [1] is described as follows: qHTS profiling of the MIPE4 collection as inhibitors of Plasmodium falciparum (3D7) proliferation (AID 743344).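 Note: scaled between DMSO vehicle wells and 0.29 µM artemisinin as full inhibition.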 The following applies: P. falciparum 3D7 in erythrocytes, SYBR Green DNA fluorescence, 72 h; at 28.5 µM unless noted. The method, boiled down: (§1)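 Parasite DNA was quantified by SYBR Green I fluorescence (ex 485, em 535 nm) after overnight lysis in saponin/Triton buffer at room temperature. Cultures at 0.3% parasitemia and 2.5% hematocrit were first exposed to compound for 72 h at 37 C; signals were normalised to artemisinin (0.29 uM) and vehicle wells.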

Experiment [2] is described as follows: qHTS profiling of the MIPE4 collection as inhibitors of Plasmodium falciparum (DD2) proliferation (AID 743345). The following applies: P. falciparum Dd2 in erythrocytes, SYBR Green DNA, 72 h; at 28.5 µM unless noted. The essentials: as §1
Experiment [3] is described as follows: qHTS profiling of the MIPE4 collection as inhibitors of Plasmodium falciparum (DD2) proliferation (Rep 2) (AID 743346). The following applies: P. falciparum Dd2 in erythrocytes, SYBR Green DNA, 72 h; at 28.5 µM unless noted. The method, boiled down:
as §1
Background: Quantitative high-throughput screening tests each substance at several concentrations.

A short description of experiment [4]: qHTS profiling of the MIPE4 collection as inhibitors of Plasmodium falciparum (HB3) proliferation (AID 743347).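 Note: plate controls were DMSO vehicle wells for no effect and artemisinin wells for full effect.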 The following applies: P. falciparum HB3 in erythrocytes, SYBR Green DNA, 72 h; at 28.5 µM unless noted. The essentials:
as §1

A short description of experiment [5]: High-throughput drug toxicity screening in the BPDCN cell line Cal-1 (AID 1224825).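 Note: cells exposed to compounds for 48 h.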 The following applies: Cal-1 BPDCN cell viability, qHTS; at 45.8 µM (top of the series) unless noted. The essentials:
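Viability of the BPDCN line Cal-1 is measured as ATP-based luminescence (CellTiter-Glo) following 48 h incubation with compounds. Percent activity uses DMSO-treated wells as 100% and 9.2 uM bortezomib as 0%.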

The nature of experiment [6]: qHTS assay for measurement of the activity of small molecule inhibitors on Zika virus induced Caspase-3 activity in human iPSC derived neural progenitor cells (hNPCs) (AID 1224857; active = well fitted curve in the direction sought with a large enough effect; an effect the other way counts as inactive or inconclusive; note: nearly all actives have a fitted effect of over 65% in size; note: potency is the fitted concentration of half-maximal effect). The method, boiled down:
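Caspase-3/7 induction by a 6-hour ZIKV infection was quantified with a luminescent Caspase-Glo 3/7 reagent incubated 30 minutes at room temperature. Compounds were preincubated with hNPCs for 1 hour; inhibition was calculated against uninfected and infected control wells.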

The nature of experiment [7]: qHTS assay for measurement of the activity of small molecule inhibitors on Zika virus induced Caspase-3 activity in human astrocytoma cells (AID 1224859; active = well fitted curve in the direction sought with a large enough effect; an effect the other way counts as inactive or inconclusive;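 note: plate controls were ZIKV-infected untreated cells for no effect and uninfected cells for full effect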). The essentials:
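In SNB-19 cells plated at 250 cells/well and grown 16-20 h, compounds were applied 1 h before ZIKV (2 FFU/cell). Six hours later caspase-3/7 luminescence was recorded.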

Experiment [8] is described as follows: qHTS Assay for Identifying Gametocytocidal Compounds (AID 743244; active = well fitted curve in the direction sought with a large enough effect; an effect the other way counts as inactive or inconclusive;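 note: % is set by controls: 0 for no effect and ±100 for the full control effect; actives lower the fluorescent signal which means gametocytes are killed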). The following applies: P. falciparum 3D7 stage III-V gametocytes, alamarBlue, 72 h; max response: stronger effect = lower value. The essentials:
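Late gametocytes (III–V), P. falciparum 3D7; 72 h drug, then 24 h alamarBlue; resazurin reduction read by fluorescence.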

Experiment [9] can be described thus: qHTS profiling for inhibitors of Plasmodium falciparum (3D7) proliferation (AID 743322).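 Note: infected erythrocytes exposed to compound for 72 h before lysis; 100% = DMSO vehicle wells and 0% = 0.29 µM artemisinin.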 The following applies: P. falciparum 3D7 proliferation; at 28.7 µM (top of the series). The essentials:
as §1

Experiment [10] in a line: qHTS profiling for inhibitors of Plasmodium falciparum (DD2) proliferation (AID 743323). The following applies: lower = more inhibition; at 28.7 µM (top of the series). The essentials: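 SYBR Green fluorescence (ex 485, em 535 nm) of lysed cultures gives parasite DNA content; wells normalized to artemisinin (0.29 uM) and DMSO controls. Infected red cells: 0.3% parasitemia, 2.5% hematocrit, 72 h, 37 C.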

Experiment [11] is described as follows: qHTS profiling for inhibitors of Plasmodium falciparum (HB3) proliferation (AID 743324; active = well fitted curve in the direction sought with a large enough effect; an effect the other way counts as inactive or inconclusive;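 note: 100% = DMSO vehicle wells and 0% = artemisinin-treated control wells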). The following applies: Plasmodium falciparum HB3 blood-stage proliferation; at 28.7 µM (top of the series). The method, boiled down:
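SYBR Green fluorescence (485 ex/535 em) of lysed cultures, incubated overnight at room temperature in the dark, quantifies parasite DNA. Infected erythrocytes at 0.3% parasitemia and 2.5% hematocrit were exposed 72 h; values normalized to DMSO and 0.29 uM artemisinin controls.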

Regarding `CCNc1cc(NC2CCC(O)CC2)nc(Nc2ccc3c(ccn3Cc3ccccc3)c2)n1` (stereo not drawn), the parasite growth, % of DMSO control in experiment [1] is 4.9%. In addition, the parasite growth remaining, % of DMSO control (lower = more inhibition) in experiment [2] came out at 6.69%. The compound also returned a parasite growth, % of control (lower = inhibition) in experiment [3] of 15.2%. The same compound registered a growth, % of control in experiment [4] of 9.27%. Also, in experiment [5], the viability (% of control) was found to be 2.13%. The Potency entry in [6] and in experiment [7] was “inactive” each time.

In experiment [1], `COc1cc(N2CCC(N3CCN(C)CC3)CC2)ccc1Nc1ncnc(Nc2ccccc2S(=O)(=O)C(C)C)n1` yielded a parasite growth, % of DMSO control of 8.76%. The parasite growth remaining, % of DMSO control (lower = more inhibition) in experiment [2] is 8.1%. In experiment [3], this compound came in with a parasite growth, % of control (lower = inhibition) of 8.07%. Also, in [5], the viability (% of control) was found to be 6.26%. Also, the Potency entry in experiment [6] was “inactive”.

Compound `NC(=O)c1cccc2[nH]c(-c3ccc([C@H]4CCCN4)cc3F)nc12` showed a parasite growth, % of DMSO control in [1] of 5.38%. The compound further registered a parasite growth remaining, % of DMSO control (lower = more inhibition) in [2] of 43.5%. In addition, the parasite growth, % of control (lower = inhibition) in [3] is 8.83%. Besides, in experiment [4], the growth, % of control amounted to 2.5%. The viability (% of control) in experiment [5] was determined as 19.9%. Also, in [6], the Potency is 18.7 µM (active).

As to `CO[C@H]1C=CO[C@@]2(C)Oc3c(C)c(O)c4c(O)c(c5c(c4c3C2=O)NC2(CCN(CC(C)C)CC2)N=5)=NC(=O)C(C)=CC=C[C@H](C)[C@H](O)[C@@H](C)[C@@H](O)[C@@H](C)[C@H](OC(C)=O)[C@H]1C`, the parasite growth, % of DMSO control in [1] came to 5.28%. Besides, the parasite growth remaining, % of DMSO control (lower = more inhibition) in experiment [2] came to 17.8%. In addition, the parasite growth, % of control (lower = inhibition) in experiment [3] was determined as 12.8%. For the same compound, the growth, % of control in experiment [4] was determined as 5.92%. In addition, the viability (% of control) in experiment [5] is 97.3%. For the same compound, the Potency result in [6] and in experiment [7] was “inactive” in each case.

For `COc1cc(Nc2ncc(F)c(Nc3ccc4c(n3)NC(=O)C(C)(C)O4)n2)cc(OC)c1OC`, in experiment [8], the max response is 23.2% (inactive). The remaining parasite growth % (stronger effect = lower value) in experiment [9] was found to be 83%. The same compound gave an activity, percent of control in experiment [10] of 89.1%. This compound gave a remaining proliferation (% of control), lower = more inhibition in experiment [11] of 58.2%. The parasite growth, % of DMSO control in experiment [1] is 5.27%. In experiment [2], this compound returned a parasite growth remaining, % of DMSO control (lower = more inhibition) of 7%. This compound returned a parasite growth, % of control (lower = inhibition) in [3] of 6.47%. The compound also displayed a growth, % of control in [4] of 2.09%. The compound further came in with a viability (% of control) in experiment [5] of 58.1%. The Potency entry in experiment [6] and in [7] was “inactive” in each case.

`C[C@]12CCC3c4ccc(O)cc4CCC3C1CCC2=O` (stereo partly drawn): in experiment [1], the parasite growth, % of DMSO control is 51.9%. For the same compound, in experiment [2], the parasite growth remaining, % of DMSO control (lower = more inhibition) turned out to be 75.4%. In addition, in experiment [3], the parasite growth, % of control (lower = inhibition) was 54.3%. This compound returned a growth, % of control in [4] of 66.9%. In experiment [5], this compound showed a viability (% of control) of 62.5%. The Potency result in experiment [6] and in [7] was “inactive” in each case.
